# From PubChem
# Sampled rows, rich in hits. Any-hit rate of the full collection: about 1.1%.
# VCAM1 TNFa inh: inhibitors of TNFa-induced VCAM1 expression, primary screen, imaging, HUVEC, TNFa stimulus, immunofluorescence. HUVEC TNFa-induced VCAM-1 immunofluorescence, high-content imaging. inhibition, % at 2 µM. 0.48% of 95,000 active;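 active = inhibition above the batch mean plus 3 SD, with images confirmed as a hit by eye, cut at about 37% in these data; inconclusive = inhibition above that limit but hit not confirmed in images; inactive = inhibition not above that limit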
# cytoskel mod: modifiers of F-actin cytoskeleton organization, primary screen, imaging, HUVEC, phalloidin staining, high-content imaging; inhibition, % at 2 µM; 0.18% of 91,000 active; HUVEC TNFa F-actin phalloidin imaging;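 active = inhibition above the batch mean plus 3 SD and confirmed as a hit by visual image inspection, cut at about 30% in these data, passing the limit was not always enough; inconclusive = above the inhibition threshold but rejected on visual inspection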
# E-sel TNF inh: E-selectin induction blockers in HUVEC – imaging, immunofluorescence, high content, primary screen; HUVEC TNFa-induced E-selectin immunofluorescence; AID 1246, 2008; inhibition, % at 2 µM; 0.71% of 120,000 active;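 active = inhibition above the batch mean plus 3 SD, and confirmed as a hit on visual image review, cut at about 43% in these data; inconclusive = passes the inhibition cutoff but fails visual image review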
# TNFa cytotox: cytotoxicity in TNFa-stimulated HUVEC, primary screen, cytotoxicity control for VCAM1 expression modulator project, imaging, Hoechst nuclei count; AID 848, 2007; 0.17% of 93,000 active; HUVEC TNFalpha-stimulated, Hoechst cell count; cell count reduction, % at 2 µM;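 active = cell count reduction exceeding the screen mean by over 5 SD, scaled to untreated wells per plate, cut at about 78% in these data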;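 note: cells counted after 24 h of TNF alpha exposure following the 1 h pretreatment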
# A number is an active result; i = inactive; ? = inconclusive; nt = not tested or not shown.
SMILES,VCAM1 TNFa inh,cytoskel mod,E-sel TNF inh,TNFa cytotox
CCCCc1ccc(NC(=S)Nc2ccc(Cl)c(S(=O)(=O)N(C)C)c2)cc1,nt,nt,i,nt
Cn1c(=O)cc(SCC(=O)NCCCN2CCOCC2)c2ccccc21,i,i,nt,i
CN(C)C(=O)CCSc1nnc(-c2ccncc2)o1,nt,nt,i,nt
CCc1cc(OCCOCCN(C)C)ccc1Cl,nt,nt,92,nt
O=C(OCn1ncc(Cl)c(Cl)c1=O)c1ccc(F)cc1,i,i,100.0,i
Cc1nc(-c2cccnc2)sc1C(=O)Nc1ccc(C(F)(F)F)cc1,i,i,i,i
CCCn1c(=O)c2ccccc2n2c(SCC(=O)NCc3cccs3)nnc12,i,79,i,i
CC(C)(C)OC(=O)N[C@@H](Cc1ccccc1)c1nnc(S(=O)(=O)Cc2ccccc2)o1,i,i,i,i
O=C(NC(C(=O)c1ccccc1)N1CCOCC1)c1ccccc1 (centres undefined),nt,nt,100,nt
CC1CCc2c(sc3nc(CN4CCN(S(=O)(=O)c5ccccc5[N+](=O)[O-])CC4)[nH]c(=O)c23)C1 (centres undefined),nt,nt,i,nt
CCC(=O)NC(=S)Nc1ccc(NC(=O)c2cc3ccccc3o2)c(OC)c1,nt,nt,i,nt
COc1ccc2nc(NC(=O)C(NS(=O)(=O)c3cccc4nsnc34)C(C)C)sc2c1 (centres undefined),i,i,i,86
O=C(Cn1cncn1)NCc1ccccc1Br,i,i,i,i
CCOc1c(C)cc2[nH]c(CCC(=O)O)nc2c1C,nt,nt,96,nt
CCOc1ccc(C2/C(=C(\O)c3c(C)[nH]c(C(=O)OC)c3C)C(=O)C(=O)N2CCN(C)C)cc1 (centres undefined),92,i,nt,i
COc1ccc(C2C(C#N)=C(C)NC3=C2C(=O)c2ccccc23)cc1 (centres undefined),i,i,nt,i
O=C(COC(=O)C1CCN(S(=O)(=O)c2ccccc2)CC1)NC(=O)c1ccc(OC(F)F)cc1,nt,nt,i,nt
CCN1C(=O)/C(=C\c2cn(-c3ccccc3)nc2-c2cccnc2)SC1=S,nt,nt,83,nt
Oc1ccc(N2CCN(c3ncnc4sc(-c5ccccc5)cc34)CC2)cc1,nt,nt,100,nt
CC(C)CC(COCc1ccc(Cl)cc1)N1CCN(C(=O)c2ccc(Cl)cc2Cl)CCC1=O (centres undefined),nt,nt,i,nt
O=C(/C=C/c1ccccc1)Nc1ncn[nH]1,i,i,60,i
CCOC(=O)c1cnc2ccc(C)cc2c1Nc1ccc(N2CCOCC2)cc1,i,i,100,i
Cc1cc(C)nc(NS(=O)(=O)c2ccc(NC(=O)c3cccs3)cc2)n1,i,i,i,i
CCOC(=O)Cn1nnnc1CN(CCc1ccccc1)Cc1cc2cc(CC)ccc2[nH]c1=O,?,nt,i,83
COc1cc(NC(=O)CSc2nc(C)c(C)c(C)n2)cc(OC)c1,nt,nt,i,nt
SMILES,VCAM1 TNFa inh,cytoskel mod,E-sel TNF inh,TNFa cytotox
CCn1c(SCC(=O)Nc2ccccc2OC)nnc1-c1cnccn1,i,i,62,i
O=C(OCn1ncc(Cl)c(Cl)c1=O)c1ccccc1Cl,i,i,99.9,i
COC(=O)Sc1nc(N2CCOCC2)c2c(c1C#N)CC(C)(C)OC2,41,i,nt,i
CN(C)c1ccc(/C=N/NC(=O)c2sccc2-n2cccc2)cc1,nt,nt,i,nt
COC(=O)CCC(=O)Nc1nc(-c2ccccc2)cs1,i,i,62,i
CCC(=O)NCCCc1nc2ccccc2n1Cc1ccccc1F,nt,nt,i,nt
COc1cc(C(=O)N/N=C/c2ccsc2C)cc(OC)c1OC,57,i,i,i
Cc1cc(C)c(/C=N/NC(N)=O)c(C)c1/C=N/NC(N)=O,69,i,i,i
CCCc1sc(N/N=C/c2ccccn2)nc1-c1ccc(Br)cc1,94,i,i,i
CCn1cc(C(=O)O)c(=O)c2cc(F)c(N3CCN(C(=S)NC(=O)c4ccc(Br)cc4)CC3)cc21,nt,nt,74,nt
CCC(C)Nc1nc(OC(C(F)(F)F)C(F)(F)F)nc(OC(C(F)(F)F)C(F)(F)F)n1 (centres undefined),i,i,43,i
O=C(Cc1ccccc1)c1nnc(-c2ccccc2)o1,nt,nt,i,nt
CCCCOCCCNC(=O)c1cccs1,90,i,i,i
CCCC(=O)C1=C(O)C(C(=O)OC)C(C)(C)CC1=Nc1ccc(N)cc1 (centres undefined),i,i,59,i
O=C(COC(=O)C1(c2ccc(F)cc2)CCCC1)N1CCc2ccccc21,nt,nt,i,nt
COC(=O)CNC(=O)Cn1ccc2ccccc2c1=O,i,i,i,i
O=S(=O)(/C(=C/c1ccc(C(F)(F)F)cc1)c1nc2ccccc2[nH]1)c1ccccc1,nt,nt,99,nt
Fc1cccc(F)c1CSc1nc2ccccc2[nH]1,i,nt,75,i
COc1ccc(OCCN2C(=O)NC(C)(c3ccc(C)cc3)C2=O)cc1 (centres undefined),i,i,i,i
CC(C)c1ccc(/C=C(\c2nc3ccccc3[nH]2)S(=O)(=O)c2ccccc2)cc1,nt,nt,i,nt
Cc1ccc(-c2nc(CSCC(=O)Nc3cc(C)on3)c(C)o2)cc1,i,i,nt,89
Cc1cc(C)nc(N/C(=N\S(=O)(=O)Cc2ccccc2)Nc2ccc(F)c(Cl)c2)n1,nt,nt,i,nt
CCC(C)Sc1nc(O)cc(=O)[nH]1 (centres undefined),i,i,nt,78
Cc1cccc(-n2nnnc2SCc2csc(-c3ccccc3)n2)c1,i,i,i,88
O=C(/C=C/c1cccc([N+](=O)[O-])c1)n1cnc2ccccc21,nt,nt,99,nt
SMILES,VCAM1 TNFa inh,cytoskel mod,E-sel TNF inh,TNFa cytotox
O=C(NCc1ccco1)C(=O)NCc1ccccc1Cl,nt,nt,i,nt
COc1cccc(CSc2nc3ccccc3cc2C=O)c1,90,i,i,i
CCOC(=O)N1CCC(N(CCOC)C(=O)Nc2ccc(Cl)cc2)CC1,nt,nt,80,nt
O=C(Cc1c[nH]c2ccccc12)NC1(C(=O)NC2CCCC2)CCCCC1,nt,nt,i,nt
O=C(NC1CCCCC1)C(c1ccc(Cl)cc1)N(C(=O)c1ccccn1)c1cccnc1 (centres undefined),nt,nt,i,nt
CC1CCN(S(=O)(=O)c2cc(C(=O)N3CCN(c4ncccn4)CC3)ccc2Br)CC1,nt,nt,i,nt
CCn1c(SCC(=O)NCC2CCCO2)nc2c(c1=O)SC(C)C2 (centres undefined),nt,nt,92,nt
CCOC(=O)N1CCC(NC(=O)c2ccc3c(=O)n4c(nc3c2)CCCC4)CC1,i,i,64,i
COCCNC(=O)c1c[nH]c2cc(OC)c(OC)cc2c1=O,i,i,i,i
O=C(CSc1nc2ncc(Cl)cc2[nH]1)N(Cc1ccccc1)C1CCS(=O)(=O)C1 (centres undefined),nt,nt,i,nt
CCOC(=O)c1cnc(-n2nc(C)cc2C)nc1NCc1ccccc1,91.8,i,nt,i
CCOC(=O)c1cc([N+](=O)[O-])c([N+](=O)[O-])cc1NC(C)=O,nt,nt,i,nt
O=C(Cn1cncn1)NCc1cccc2ccccc12,i,nt,64.1,i
COc1ccc(CCCC(=O)Nc2ccc(F)cc2)cc1,nt,nt,i,nt
Cc1ccc(OCc2nnc(N)s2)cc1,nt,nt,i,nt
